Gal4-VP16 FLuc – counter-screen for ROR gamma inhibitors: Gal4-VP16 reporter; 3.5% of 310,000 active; Potency, µM (doses to about 53.6 µM), for the others: at the top dose activity, negative = inhibition, most hits filed as inhibitors; AID 2546; Drosophila S2 Gal4-VP16 UAS-luciferase, luminescence, 20 h;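 also: Gal4-VP16 expression switched on by copper sulfate through the metallothionein promoter; potency is read from the fitted curve at half-maximal effect; nearly all actives have a fitted effect of over 50% in size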
Coupling enz – inhibits coupling enzyme system, counter-screen for aldolase hits; AID 2472; activity change, negative = inhibition, % at 58.2 µM, hits read low; 0.67% of 290,000 active; coupling enzyme system counterscreen, AmpLite Red fluorescence; in the data active = activity change below about -30%
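Activity here indicates interference with the coupling reaction, not aldolase inhibition. Compounds at 57.5 uM final met coupling enzymes for 10 min at RT; substrate and AmpLite Red detection followed, with a 525/598 nm fluorescence read after 20 min.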
ELG1 DNA repair – inhibitors of ELG1-dependent DNA repair in HEK293T cells; HEK293T ELG1-luciferase reporter, luminescence, 16 h; DNA damage induced by 5-fluorouridine; Potency, µM (highest dose often 46.1 µM), for the others: at the top dose activity change, negative = inhibition, usual class: inhibitors; 2.3% of 330,000 active; AID 504467; also: potency is read from the fitted curve at half-maximal effect; nearly all actives have a fitted effect of over 55% in size
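DMSO vehicle served as the neutral condition. Each well held 2,000 cells given 5-fluorouridine plus compound; after 16 hr at 37 °C/5% CO2, ONE-Glo was added and luciferase measured 30 min later.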
RORgamma inh – ROR gamma (mouse) transcription inhibition | P51450 | Drosophila S2 Gal4-RORgamma UAS-luciferase reporter, 20 h | Potency, µM (highest dose often 53.6 µM), without a hit: top-dose activity change, negative = inhibition, usual class: inhibitors | 5.4% of 310,000 active | AID 2551; also: potency is read from the fitted curve at half-maximal effect; nearly all actives have a fitted effect of over 60% in size
Target sequence (P51450 whole entry, looked up, the tested form may be a part): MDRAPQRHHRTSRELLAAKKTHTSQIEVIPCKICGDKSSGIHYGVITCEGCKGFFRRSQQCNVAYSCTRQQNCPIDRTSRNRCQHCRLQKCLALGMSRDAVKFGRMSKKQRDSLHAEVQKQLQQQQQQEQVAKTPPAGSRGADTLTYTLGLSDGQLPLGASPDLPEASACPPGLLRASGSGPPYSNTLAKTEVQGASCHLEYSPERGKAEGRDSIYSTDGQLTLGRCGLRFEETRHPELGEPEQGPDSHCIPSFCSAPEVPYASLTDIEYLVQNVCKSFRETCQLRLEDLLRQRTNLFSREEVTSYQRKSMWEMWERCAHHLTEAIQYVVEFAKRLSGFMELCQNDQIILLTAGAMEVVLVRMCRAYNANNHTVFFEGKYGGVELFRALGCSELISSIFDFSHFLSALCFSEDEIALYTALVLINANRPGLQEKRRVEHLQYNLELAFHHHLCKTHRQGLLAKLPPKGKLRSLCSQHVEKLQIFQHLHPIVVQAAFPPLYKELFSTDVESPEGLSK
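Schneider cells (Drosophila), stable Gal4 DBD–ROR gamma + UAS-luc; 1 hr cmpd preincubation; Cu2+ induction 700 uM final; 20 hr ambient; luminescence.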
TSHR antagonist – human thyrotropin receptor antagonism; P16473; TSHR-expressing cells, TSH-stimulated cAMP HTRF, 2 h; hits give low values; activity change, negative = inhibition, % at 11.5 µM; 0.2% of 330,000 active; AID 504810;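 active = activity change below a set negative limit, meaning inhibition stronger than a set level, cut at about -70% in these data; inconclusive = activity change between two set negative limits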
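Antagonism was scored as loss of TSH-driven cAMP in TSHR cells, stimulated with 4nM TSH (EC80) for 2 hours at 37 deg C and detected by homogeneous HTRF competition immunoassay.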
* = called active by the depositor; ? = inconclusive; / = no result given. Compounds with a hit are over-represented: about 8% of the library has one in this group of screens. Unless noted, calls follow the shape of the dose curve; as a rule, active = well fitted curve in the direction sought with a large enough effect; inconclusive = small, poorly fitted or top-dose-only effect, or another doubt; inactive = no such curve, though single readings can be large; an effect the other way counts as inactive or inconclusive. % is scaled to controls: 0 for no effect and ±100 for the full control effect.

SMILES	Gal4-VP16 FLuc	Coupling enz	ELG1 DNA repair	RORgamma inh	TSHR antagonist
CN(C)S(=O)(=O)c1ccc(-c2cn3ccccc3n2)cc1	18µM*	-10	?	34%	-14
COc1ccccc1CNC(=O)COC(=O)CCN=C1NS(=O)(=O)c2ccccc21	/	/	1%	/	-12
Cc1cccc2cc(C(c3nnnn3CC3CCCO3)N3CCCc4ccccc43)c(=O)[nH]c12 (stereo not given)	-6%	-1	-14%	-2%	-2
CC(/C=C/c1ccccc1)=N\NC(=O)c1ccc(Br)cc1	0.89µM*	2	?	0.5µM*	17
C=C1C(=O)OC(CCCCCCCC)C1C(=O)O (stereo not given)	-28%	20	/	18%	/
CC(=O)c1ccc(NC(=S)NC(C)c2ccc(Cl)cc2Cl)cc1 (stereo not given)	-24%	1	-12%	11µM*	12
COc1ccc(NC(=S)N(CCc2c(C)[nH]c3ccc(C)cc23)Cc2ccco2)cc1	-15%	1	?	?	7
CCc1nc2sc3c(c2c(=O)n1CCO)CCC3	/	0	14%	/	10
COc1ccc(NC(=O)COC(=O)CCc2ccc(S(=O)(=O)N3CCOCC3)cc2)cc1Cl	/	/	4%	/	9
CCN(CC)S(=O)(=O)c1ccc(OC)c(NC(=O)/C=C/c2ccco2)c1	1%	0	23µM*	-15%	4
Cc1ccccc1OC1CCN(C(=O)c2cc(COc3ccccc3)on2)CC1	26%	/	18%	32%	-28
C[n+]1c2n(c3ccccc31)N=C(c1cc(C(C)(C)C)c(O)c(C(C)(C)C)c1)CS2	7.9µM*	2	?	?	-21
CCCCC/C=C\C/C=C\C/C=C\C/C=C\CCCCCC(=O)NC(C)C(=O)O (stereo not given)	0%	2	/	-29%	/
CCOc1ccc(NC(=O)CN2CC(c3ccccc3)CC2=O)cc1 (stereo not given)	10%	2	24%	?	0
COc1ccc(C(C)(C)C)cc1NC(=O)CCc1c(C)noc1C	/	/	0%	/	5
O=C(NNC(=O)c1cc(-c2cccc(Br)c2)nc2ccccc12)c1csc(N2CCOCC2)n1	/	/	-29%	/	-13
Cc1ccc(C(=O)N(Cc2nc3ccccc3c(=O)[nH]2)C2CCCC2)cc1	7.1µM*	0	-2%	-25%	10
Oc1ccc(Nc2nc3ccccc3nc2Nc2ccc(O)cc2)cc1	?	-12	?	16µM*	11
COc1ccc(Cc2nnc(SCC(=O)Nc3ncc(C)s3)o2)cc1	?	3	-3%	-2%	-11
CCCC(=O)O[C@]1(C(=O)CCl)[C@@H](C)C[C@H]2[C@@H]3CCC4=CC(=O)C=C[C@]4(C)[C@@]3(F)C(=O)C[C@@]21C	-3%	-3	4%	10µM*	-13
S=c1[nH]nc(-c2ccccn2)n1/N=C/c1cccc2ccccc12	?	-9	2%	2.2µM*	-6
CCCCCCCCCCC(C)(C)C(=O)Nc1c(OC)cc(OC)cc1OC	-3%	-1	/	0%	-20
CCn1c(-c2c[nH]c3ccccc23)n[nH]c1=S	-10%	3	?	?	5
CCOCCCNC(=O)C1(O)c2cc(Br)ccc2NC(=O)N1c1ccc(OCC)cc1 (stereo not given)	0%	0	-2%	20%	3
O=C(NCCCCc1ccccc1)Nc1cccc(F)c1	-14%	2	-1%	?	-8
C/C(=N\NC(=S)NC(C)C)c1ccc2c(c1)OCCO2	4.5µM*	-1	-12%	2µM*	-6

Source: PubChem BioAssay
